Measured values reported in PubChem BioAssay (NCATS).
Inconclusive results are not listed. A call without a number means that no potency is given here. Unmarked numbers belong to inactive results. Activity calls are given as the source filed them. The call rests on the fitted dose curve; in most records, active means well fitted curve in the direction sought with a large enough effect; inconclusive means small, poorly fitted or top-dose-only effect, or another doubt; inactive means no such curve, though single readings can be large; an effect the other way counts as inactive or inconclusive.

Tests used:
[1] = biological target: Glutathione peroxidase 1 (Homo sapiens) (UniProt P07203); assay: Primary qHTS Assay for Inhibitors of Recombinant Selenoprotein Glutathione Peroxidase 1 (GPX1) (AID 1845191); further: nearly all actives have a fitted effect of over 65% in size
Summary of the method: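 Recombinant GPX1 (10 nM final) was preincubated with compound for 30 min at room temperature, then reacted with 1 mM GSH, 0.5 mM CHP, 0.5 mM NADPH and 100 nM glutathione reductase; NADPH fluorescence (340/450 nm) was read at 0 and 15 min.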

[2] = biological target: Phospholipid hydroperoxide glutathione peroxidase GPX4 (Homo sapiens) (UniProt P36969); assay: Primary qHTS Assay for Inhibitors of Recombinant Selenoprotein Glutathione Peroxidase 4 (GPX4) (AID 1845192); further: nearly all actives have a fitted effect of over 65% in size; on activity change, negative = inhibition: series mostly up to about 50 µM
Summary of the method: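 GR-coupled readout: 100 nM GR, 1 mM GSH, 0.5 mM NADPH; NADPH fluorescence (ex 340/em 450 nm) read at t=0 and after 15 min RT. GPX4 200 nM, preincubated 30 min with compound; substrate 0.5 mM CHP.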

[3] = Quantitative High-Throughput drug screen in 47 multiple myeloma cell lines against the NCATS MIPE library collection: FR4_PLB cell viability assay (AID 1918924; further: nearly all actives have a fitted effect of over 35% in size; further: potency means the concentration at half of the fitted maximal effect)
Summary of the method: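 CellTiter-Glo luminescence (ATP) after 48 h compound exposure, 37C/5% CO2; 500 cells/well; MIPE 4.0 approved/investigational drugs pinned in; DMSO = 100%, media only = 0% viability.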

[4] = Quantitative High-Throughput drug screen in 47 multiple myeloma cell lines against the NCATS MIPE library collection: Delta47_JCRB cell viability assay (AID 1918925; further: nearly all actives have a fitted effect of over 45% in size; further: potency means the concentration at half of the fitted maximal effect)
Summary of the method: (§1)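 Inhibition of cell viability is measured here. Each line was plated at 500 cells per well, treated with MIPE 4.0 drugs, kept 48 hours at 37C, then assayed for ATP content by CellTiter-Glo luminescence.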

[5] = Quantitative High-Throughput drug screen in 47 multiple myeloma cell lines against the NCATS MIPE library collection: EJM_DSMZ cell viability assay (AID 1918926; further: nearly all actives have a fitted effect of over 30% in size; further: potency means the concentration at half of the fitted maximal effect)
Summary of the method: as §1

[6] = Quantitative High-Throughput drug screen in 47 multiple myeloma cell lines against the NCATS MIPE library collection: ARP1_JJKsccF8 cell viability assay (AID 1918928; further: nearly all actives have a fitted effect of over 40% in size; further: potency means the concentration at half of the fitted maximal effect)
Summary of the method: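 Myeloma cells, 500 per well, were exposed to MIPE 4.0 drugs by pin transfer for 48 h at 37 °C, 5% CO2. Viability was read as ATP luminescence with CellTiter-Glo, normalised to DMSO-only (100%) and medium-only (0%) wells.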

[7] = Quantitative High-Throughput drug screen in 47 multiple myeloma cell lines against the NCATS MIPE library collection: AMO1_DSMZ cell viability assay (AID 1918927; further: nearly all actives have a fitted effect of over 30% in size; further: potency means the concentration at half of the fitted maximal effect)
Summary of the method: as §1

Sequence of Glutathione peroxidase 1 (Homo sapiens) (P07203 whole entry, looked up): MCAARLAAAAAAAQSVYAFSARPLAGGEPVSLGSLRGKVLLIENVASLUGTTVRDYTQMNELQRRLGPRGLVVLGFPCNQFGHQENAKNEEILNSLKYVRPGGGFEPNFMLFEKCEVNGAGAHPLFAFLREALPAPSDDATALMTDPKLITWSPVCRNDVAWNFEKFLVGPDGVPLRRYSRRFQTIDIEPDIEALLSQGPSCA
Sequence of Phospholipid hydroperoxide glutathione peroxidase GPX4 (Homo sapiens) (P36969 whole entry, looked up): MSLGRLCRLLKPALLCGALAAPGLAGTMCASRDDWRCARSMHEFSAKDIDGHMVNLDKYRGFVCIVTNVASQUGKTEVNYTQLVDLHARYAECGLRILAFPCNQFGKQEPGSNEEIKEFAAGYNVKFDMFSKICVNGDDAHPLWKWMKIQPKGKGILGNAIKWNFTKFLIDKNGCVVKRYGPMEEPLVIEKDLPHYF

COc1ccc([C@@H]2CNC(=O)C2)cc1OC1CCCC1
Potency [1]: inactive | Potency [2]: inactive | Potency [3]: inactive | Potency [4]: 3.72 µM (active) | Potency [5]: inactive | Potency [6]: inactive

COc1cccc2c1C(=O)c1c(O)c3c(c(O)c1C2=O)C[C@@](O)(C(=O)CO)C[C@@H]3O[C@H]1C[C@H](N)[C@H](OC2CCCCO2)[C@H](C)O1 (stereo partly drawn)
Potency [1]: inactive | Potency [2]: inactive | Potency [3]: 3.72 µM (active) | Potency [4]: 0.833 µM (active) | Potency [7]: inactive

Nc1nc2c(c(=O)[nH]1)N(C=O)[C@H](CNc1ccc(C(=O)N[C@@H](CCC(=O)O)C(=O)O)cc1)CN2
Potency [1]: inactive | Potency [2]: inactive | Potency [3]: inactive | Potency [5]: inactive | Potency [7]: inactive

C=CC(=O)N1CCc2ccc(-n3c(=O)ccc4cnc5ccc(-c6cnn(C)c6)cc5c43)cc21
Potency [1]: inactive | Potency [2]: inactive | Potency [3]: 1.66 µM (active) | Potency [4]: 0.935 µM (active) | Potency [5]: 3.72 µM (active) | Potency [7]: 2.96 µM (active) | Potency [6]: 1.05 µM (active)

COc1ccc(Nc2cc(-c3cnc(N)nc3)nc(N3CCOCC3)n2)cn1
Potency [1]: inactive | Potency [2]: inactive | Potency [3]: 4.18 µM (active) | Potency [4]: 1.48 µM (active) | Potency [7]: 3.72 µM (active) | Potency [6]: 0.469 µM (active)

COc1cc2c(cc1OC)[C@@H]1C(=O)c3ccc4c(c3O[C@@H]1CO2)C=CC(C)(C)O4
Potency [1]: inactive | Potency [2]: inactive | Potency [3]: 4.18 µM (active) | Potency [5]: 8.33 µM (active) | Potency [7]: 0.0935 µM (active) | Potency [6]: 0.059 µM (active)

N#CNC(=NCCCCCCOc1ccc(Cl)cc1)Nc1ccncc1
Potency [1]: inactive | Potency [2]: inactive | Potency [3]: 20.9 µM (active) | Potency [4]: 18.7 µM (active) | Potency [5]: 16.6 µM (active) | Potency [6]: 0.0066 µM (active)

CCCCC(=O)O[C@]1(C(=O)CO)[C@@H](C)C[C@H]2[C@@H]3CCC4=CC(=O)C=C[C@]4(C)[C@@]3(F)[C@@H](O)C[C@@]21C
Potency [1]: inactive | Potency [2]: inactive | Potency [3]: inactive | Potency [5]: inactive | Potency [7]: inactive

COC(=O)[C@H](CCCN=C(N)N)NS(=O)(=O)c1ccc(C)cc1
Potency [1]: inactive | Potency [2]: inactive | Potency [3]: inactive | Potency [5]: inactive

Cn1cnc(=N)c2[nH]cnc21
Potency [1]: inactive | Potency [2]: inactive | Potency [3]: 0.148 µM (active) | Potency [4]: 0.132 µM (active) | Potency [5]: 0.526 µM (active) | Potency [7]: 0.0833 µM (active) | Potency [6]: 0.118 µM (active)

Nc1nc(=O)n([C@H]2C[C@H](O)[C@@H](CO)O2)cc1F
Potency [1]: inactive | Potency [2]: inactive | Potency [3]: inactive | Potency [5]: inactive | Potency [6]: 0.526 µM (active)

Oc1cc2c(cc1O)C1c3ccc(O)c(O)c3OCC1(O)C2 (stereo not drawn)
Potency [1]: inactive | Potency [2]: inactive | Potency [3]: inactive | Potency [4]: inactive | Potency [7]: inactive | Potency [6]: inactive

COc1ccc(C[C@@H](C)[C@@H](C)Cc2ccc(OC)c(OC)c2)cc1OC
Potency [1]: inactive | Potency [2]: inactive | Potency [3]: 0.118 µM (active) | Potency [4]: 0.296 µM (active) | Potency [6]: 0.132 µM (active)

Cc1cnc(NC(=O)Nc2cc(Br)c(C)cc2OC[C@@H]2CNCCO2)cn1
Potency [1]: inactive | Potency [2]: inactive | Potency [3]: 0.59 µM (active) | Potency [5]: 3.72 µM (active) | Potency [6]: 13.2 µM (active)

COC1=C(OC)C(=O)C(CC=C(C)CCC=C(C)CCC=C(C)CCC=C(C)CCC=C(C)CCC=C(C)CCC=C(C)CCC=C(C)CCC=C(C)CCC=C(C)C)=C(C)C1=O
activity, negative = inhibition [1]: 1.94% [at 4.49 µM] | outcome [2]: inactive [at 4.52 µM] | Potency [3]: inactive | Potency [5]: inactive | Potency [7]: inactive | Potency [6]: inactive

NC[C@H]1O[C@H](O[C@H]2[C@@H](O)[C@@H](O[C@H]3O[C@H](CO)[C@@H](O)[C@H](N)[C@@H]3O)[C@H](N)C[C@@H]2N)[C@H](N)C[C@H]1O
outcome [1]: inactive [at 9.52 µM] | activity change, negative = inhibition [2]: -9.51% [at 9.73 µM] | Potency [3]: inactive | Potency [4]: inactive | Potency [7]: inactive | Potency [6]: inactive

C#Cc1cccc(Nc2ncnc3cc(OCCOC)c(OCCO)cc23)c1
Potency [1]: inactive | Potency [2]: inactive | Potency [3]: 7.43 µM (active) | Potency [4]: 1.05 µM (active) | Potency [7]: 2.35 µM (active)

N#Cc1c(NC(=O)c2cccc3ccccc23)sc2c1CCCC2
Potency [1]: inactive | Potency [2]: inactive | Potency [3]: 0.209 µM (active) | Potency [4]: 0.418 µM (active) | Potency [7]: 0.118 µM (active) | Potency [6]: 0.418 µM (active)

O=C1NCCc2[nH]c(-c3ccncc3)cc21
Potency [1]: inactive | Potency [2]: inactive | Potency [3]: 1.87 µM (active) | Potency [4]: 2.96 µM (active) | Potency [5]: 1.87 µM (active) | Potency [7]: 1.66 µM (active) | Potency [6]: 5.9 µM (active)

CCn1c(=O)c2c(nc(C=Cc3ccc(OC)c(OC)c3)n2C)n(CC)c1=O
Potency [1]: inactive | Potency [2]: inactive | Potency [3]: inactive | Potency [6]: inactive

O=C(CCCCCCC(=O)Nc1cccnc1)NO
Potency [1]: inactive | Potency [2]: inactive | Potency [4]: 2.96 µM (active) | Potency [5]: 7.43 µM (active) | Potency [7]: 2.35 µM (active) | Potency [6]: 2.35 µM (active)

OC[C@H]1OC(O)C[C@@H](O)[C@H]1O (stereo partly drawn)
Potency [1]: inactive | Potency [2]: inactive | Potency [3]: inactive | Potency [5]: inactive | Potency [6]: inactive
